Test results as given in PubChem BioAssay (Tox21).
Results filed as inconclusive are left out. Calls of active or inactive are those of the source. Unless noted, calls come from the whole dose curve; as a rule, active = well fitted curve in the direction sought with a large enough effect in the repeat runs; inconclusive = weak or mixed curves; inactive = no such curve, though single readings can be large; an effect the other way counts as inactive or inconclusive.

Assays:
[1] = qHTS assay for small molecule agonists of the p53 signaling pathway - cell viability (AID 651633; calls by dose curve;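 note: p53RE-bla HCT reporter cells with a stable beta-lactamase p53 reporter; series mostly up to about 83 µM; nearly all actives have a fitted effect of over 30% in size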)
Procedure, shortened: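 p53RE-bla cells were treated with compound for 16 hours at 37 C. Cytotoxicity was then measured as CellTiter-Glo luminescence after 30 min at room temperature.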

[2] = qHTS assay for small molecules that induce genotoxicity in human embryonic kidney cells expressing luciferase-tagged ATAD5 - cell viability (AID 651634; calls by dose curve; note: nearly all actives have a fitted effect of over 25% in size)
Procedure, shortened: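 Viability read: CellTiter-Fluor fluorescence, 30 min at 37C. Cells: HEK293T, luciferase-tagged ATAD5. Exposure: 15.5 hr, 37C, 5% CO2, compound or DMSO vehicle.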

[3] = qHTS assay for small molecule disruptors of the mitochondrial membrane potential - cell viability (AID 720634; calls by dose curve;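 note: human HepG2 liver cancer cells; series mostly up to about 83 µM; nearly all actives have a fitted effect of over 20% in size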)
Procedure, shortened: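 HepG2, 1 hr compound, 37 C. ATP luminescence via CellTiter-Glo, 30 min RT, same well as m-MPI.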

[4] = qHTS assay for small molecule disruptors of the mitochondrial membrane potential (AID 720635); note: potency is the fitted concentration of half-maximal effect
Procedure, shortened: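 HepG2 cells exposed to compound 1 hr at 37C, then Mito-MPS dye 30 min. Ratio read of aggregate (540/590 nm) versus monomer (490/535 nm) fluorescence.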

[5] = qHTS assay to test for compound auto fluorescence at 590 nm (red) in HepG2 cells (AID 720674)
Procedure, shortened: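 Seeding: 2,000 HepG2 cells/well, MEM/10% FBS, overnight 37 C. Dosing: compound vs DMSO. Incubation: 1 hr, 37 C, 5% CO2. Read: fluorescence 540 ex/590 em, Rose Bengal sodium as red reference.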

[6] = qHTS assay to test for compound auto fluorescence at 535 nm (green) in HepG2 cells (AID 720675)
[7] = qHTS assay to test for compound auto fluorescence at 460 nm (blue) in HEK293 cells (AID 720678)
Procedure, shortened: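 Blue-channel (Ex/Em 405/460 nm) intensity measured in HEK293 cultures after overnight compound exposure at 37C; signal expressed relative to triamterene. Cells plated 2,000 per well in 10% dialyzed FBS medium and allowed 4-5 hr to attach.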

[8] = qHTS assay to test for compound auto fluorescence at 590 nm (red) in HEK293 cells (AID 720679)
Procedure, shortened: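 Red-channel autofluorescence (Ex/Em 540/590 nm; Rose Bengal sodium reference) was measured after overnight 37C, 5% CO2 exposure of attached HEK293 cells, 2,000 per well in medium with 10% dialyzed FBS.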

[9] = qHTS assay to test for compound auto fluorescence at 535 nm (green) in HEK293 cells (AID 720680)
[10] = qHTS assay to test for compound auto fluorescence at 460 nm (blue) in HEK293 cell free culture (AID 720681)
Procedure, shortened: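 Compounds were added to cell-free DMEM with 10% FBS and fluorescence read directly. The blue channel used 405 nm excitation and 460 nm emission, with triamterene as the reference fluorophore.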

[11] = qHTS assay to test for compound auto fluorescence at 535 nm (green) in HEK293 cell free culture (AID 720682)
Procedure, shortened: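 Read-out: 485/535 nm fluorescence intensity, calibrated against fluorescein. Medium only (DMEM + 10% FBS, no cells); test compound or DMSO vehicle added by pintool before plate reading.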

[12] = qHTS assay to test for compound auto fluorescence at 590 nm (red) in HepG2 cell free culture (AID 720684)
Procedure, shortened: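 Compound was pinned into wells holding MEM with 10% FBS and no cells, and red fluorescence was read at Ex/Em 540/590 nm. Signal is expressed as auto fluorescence equivalency relative to Rose Bengal sodium.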

[13] = qHTS assay to test for compound auto fluorescence at 460 nm (blue) in HepG2 cell free culture (AID 720685)
Procedure, shortened: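 Compound (23 nL) or DMSO pinned into cell-free MEM with 10% FBS; blue fluorescence read at 405/460 nm excitation/emission, expressed as auto-fluorescence equivalency to triamterene.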

[14] = qHTS assay to test for compound auto fluorescence at 535 nm (green) in HepG2 cell free culture (AID 720686)
[15] = qHTS assay to test for compound auto fluorescence at 460 nm (blue) in HepG2 cells (AID 720687)
Procedure, shortened: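 HepG2 cells in MEM with 10% FBS, attached overnight at 37 C, were exposed to compound or DMSO for 1 hr at 37 C, 5% CO2. Blue fluorescence was read at 405/460 nm, with triamterene as reference fluorophore.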

[16] = target: Glucocorticoid receptor (Homo sapiens) (UniProt P04150); assay: qHTS assay to identify small molecule agonists of the glucocorticoid receptor (GR) signaling pathway (AID 720691; active = well fitted activation curve with a large enough effect in the signal ratio in the repeat runs, not every such curve was filed as active; the % refers to the signal ratio)
Procedure, shortened: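 qHTS in GR-bla HeLa cells: 4 h settling at 37 C/5% CO2, 18 h compound incubation at 37 C, 2 h LiveBLAzer B/G FRET substrate at room temperature, fluorescence intensity measured.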

[17] = target: Glucocorticoid receptor (Homo sapiens) (UniProt P04150); assay: qHTS assay to identify small molecule antagonists of the glucocorticoid receptor (GR) signaling pathway (AID 720692; active = well fitted inhibition curve with a large enough effect in the signal ratio in the repeat runs, not every such curve was filed as active; the % refers to the signal ratio)
Procedure, shortened: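 Inhibition of glucocorticoid signalling is measured in HeLa cells with a GRE-controlled beta-lactamase reporter; cells are co-treated with compound and 5 nM dexamethasone (final) for 18 h before FRET substrate readout.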

[18] = qHTS assay for small molecules that induce genotoxicity in human embryonic kidney cells expressing luciferase-tagged ATAD5 (AID 651632); note: nearly all actives have a fitted effect of over 15% in size; note: potency is the fitted concentration of half-maximal effect
Procedure, shortened: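 Luminescent reporter readout, HEK293T ATAD5-luc line: 16 hr drug exposure (37C, 5% CO2) followed by Amplite, 30 min RT.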

[19] = qHTS assay to test for compound auto fluorescence at 590 nm (red) in HEK293 cell free culture (AID 720683)
Procedure, shortened: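 Cell-free wells of DMEM with 10% FBS received compound, and intrinsic fluorescence was read at excitation/emission 540/590 nm. Values expressed as equivalence to Rose Bengal sodium.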
% is set by controls: 0 for no effect and ±100 for the full control effect.

Chain of Glucocorticoid receptor (Homo sapiens) (P04150 whole entry, looked up): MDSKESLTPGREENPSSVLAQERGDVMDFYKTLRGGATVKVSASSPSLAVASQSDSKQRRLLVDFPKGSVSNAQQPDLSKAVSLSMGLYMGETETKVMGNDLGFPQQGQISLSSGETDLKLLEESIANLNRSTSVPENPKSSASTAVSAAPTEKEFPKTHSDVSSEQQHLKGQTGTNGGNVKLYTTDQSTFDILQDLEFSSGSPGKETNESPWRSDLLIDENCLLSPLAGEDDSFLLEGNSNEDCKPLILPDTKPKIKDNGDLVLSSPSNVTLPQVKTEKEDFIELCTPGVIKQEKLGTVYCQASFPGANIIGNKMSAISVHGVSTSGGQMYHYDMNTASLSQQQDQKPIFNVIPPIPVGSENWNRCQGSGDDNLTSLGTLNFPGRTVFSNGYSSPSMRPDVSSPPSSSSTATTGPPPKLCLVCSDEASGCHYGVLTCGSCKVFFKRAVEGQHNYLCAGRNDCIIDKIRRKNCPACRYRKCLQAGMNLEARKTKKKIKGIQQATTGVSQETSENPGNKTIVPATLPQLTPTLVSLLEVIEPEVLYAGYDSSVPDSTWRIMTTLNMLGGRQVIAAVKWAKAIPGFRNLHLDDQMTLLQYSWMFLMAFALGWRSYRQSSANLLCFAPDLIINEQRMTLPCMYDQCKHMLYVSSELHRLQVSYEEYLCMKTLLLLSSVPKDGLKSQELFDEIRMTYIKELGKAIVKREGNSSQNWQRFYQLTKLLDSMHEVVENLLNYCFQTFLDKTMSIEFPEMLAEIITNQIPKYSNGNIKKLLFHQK

CCCC=O
inactive: Potency [1] | Potency [2] | Potency [3] | Potency [4] | outcome [5] | outcome [6] | Potency [7] | outcome [8] | outcome [9] | Potency [10] | outcome [11] | outcome [12] | Potency [13] | outcome [14] | Potency [15] | Potency [16] | Potency [17]

CCCCCCCCN(C)CCCCCCCC
inactive: Potency [18] | Potency [1] | Potency [2] | Potency [3] | outcome [5] | outcome [6] | Potency [7] | outcome [8] | outcome [9] | Potency [10] | outcome [11] | outcome [12] | Potency [13] | outcome [14] | Potency [15] | Potency [16] | Potency [17]

CC(=O)c1ccc(C)cc1
inactive: Potency [18] | Potency [1] | Potency [2] | Potency [3] | outcome [5] | outcome [6] | Potency [7] | outcome [8] | outcome [9] | Potency [10] | outcome [11] | outcome [12] | Potency [13] | outcome [14] | Potency [15] | Potency [16]

CC(CCO)CCCC(C)(C)O (centres undefined)
inactive: Potency [18] | Potency [1] | Potency [2] | Potency [3] | outcome [5] | outcome [6] | Potency [7] | outcome [8] | outcome [9] | Potency [10] | outcome [11] | outcome [19] | outcome [12] | Potency [13] | outcome [14] | Potency [15] | Potency [16] | Potency [17]

O=Cc1ccccc1[N+](=O)[O-]
inactive: Potency [18] | Potency [1] | Potency [2] | Potency [3] | outcome [5] | outcome [6] | Potency [7] | outcome [8] | outcome [9] | Potency [10] | outcome [11] | outcome [19] | outcome [12] | Potency [13] | outcome [14] | Potency [15] | Potency [16] | Potency [17]

CC(C)c1ccc2oc3nc(N)c(C(=O)O)cc3c(=O)c2c1
active: Potency [18] 4.73 µM
inactive: Potency [1] | Potency [2] | Potency [3] | outcome [5] | outcome [6] | Potency [7] | outcome [8] | outcome [9] | Potency [10] | outcome [11] | outcome [19] | outcome [12] | Potency [13] | outcome [14] | Potency [15] | Potency [16] | Potency [17]

C#CC(O)C(CC)CCCC (centres undefined)
inactive: Potency [18] | Potency [1] | Potency [2] | Potency [3] | outcome [5] | outcome [6] | Potency [7] | outcome [8] | outcome [9] | Potency [10] | outcome [11] | outcome [12] | Potency [13] | outcome [14] | Potency [15] | Potency [16]

CC(C)(C)CC(C)(C)N
inactive: Potency [18] | Potency [2] | Potency [3] | Potency [4] | outcome [5] | Potency [7] | outcome [8] | outcome [9] | Potency [10] | outcome [11] | outcome [12] | Potency [13] | outcome [14] | Potency [15] | Potency [16] | Potency [17]

CCN(CC)S(=O)(=O)c1ccc(C(=O)O)cc1
inactive: Potency [18] | Potency [1] | Potency [2] | Potency [3] | outcome [5] | outcome [6] | Potency [7] | outcome [8] | outcome [9] | Potency [10] | outcome [11] | outcome [19] | outcome [12] | Potency [13] | outcome [14] | Potency [15] | Potency [16] | Potency [17]

C(=C(c1ccccc1)c1ccccc1)c1ccccc1
inactive: Potency [18] | Potency [2] | Potency [3] | outcome [5] | outcome [6] | Potency [7] | outcome [8] | outcome [9] | Potency [10] | outcome [11] | outcome [19] | outcome [12] | Potency [13] | outcome [14] | Potency [15] | Potency [16] | Potency [17]
active: Potency [4] 30.6 µM

CN(C)C(=O)Nc1ccccc1
inactive: Potency [18] | Potency [2] | Potency [3] | outcome [5] | outcome [6] | Potency [7] | outcome [8] | outcome [9] | Potency [10] | outcome [11] | outcome [19] | outcome [12] | Potency [13] | outcome [14] | Potency [15]

C=C(C)C(=O)OCCCCCCCCCCCCCCCCCC
inactive: Potency [18] | Potency [1] | Potency [2] | fluorescence, relative to Rose Bengal [5] -0.0569% [at 18.6 µM] | fluorescence, % of triamterene [7] -0.0754% [at 18.6 µM] | fluorescence, % of fluorescent control [8] 0.299% [at 18.6 µM] | fluorescence, % of fluorescein [9] 0.0795% [at 18.6 µM] | fluorescence, % of fluorescent control [10] -0.0848% [at 18.6 µM] | activity change [11] -0.0033% [at 18.6 µM] | fluorescence, % of fluorescent control [19] -0.0264% [at 18.6 µM] | fluorescence, % of Rose Bengal [12] -0.0496% [at 18.6 µM] | fluorescence, % of fluorescent control [13] -0.0261% [at 18.6 µM] | fluorescence, % of fluorescein control [14] -0.0135% [at 18.6 µM] | fluorescence, % of fluorescent control [15] 0.214% [at 18.6 µM] | Potency [16] | Potency [17]

C=CC(=O)N1CCOCC1
inactive: Potency [18] | Potency [1] | Potency [2] | outcome [5] | outcome [6] | Potency [7] | outcome [8] | outcome [9] | Potency [10] | outcome [11] | outcome [19] | outcome [12] | Potency [13] | outcome [14] | Potency [15] | Potency [16]

CN(C)C(=O)C(CCN1CCC(O)(c2ccc(Cl)cc2)CC1)(c1ccccc1)c1ccccc1
inactive: Potency [18] | Potency [3] | outcome [5] | Potency [7] | outcome [8] | outcome [9] | Potency [10] | outcome [11] | outcome [19] | outcome [12] | Potency [13] | outcome [14] | Potency [15] | Potency [16]

Nc1ccn(C2CO[C@H](CO)O2)c(=O)n1 (some centres undefined)
inactive: Potency [18] | Potency [1] | Potency [2] | Potency [3] | outcome [5] | outcome [6] | Potency [7] | outcome [8] | outcome [9] | Potency [10] | outcome [11] | outcome [12] | Potency [13] | outcome [14] | Potency [15]

c1ccc(CCCc2ccccn2)cc1
inactive: Potency [18] | Potency [1] | Potency [2] | Potency [3] | outcome [5] | outcome [6] | Potency [7] | outcome [8] | outcome [9] | Potency [10] | outcome [11] | outcome [12] | Potency [13] | outcome [14] | Potency [15]

CCOC(=O)Cn1c(=O)sc2cccc(Cl)c21
inactive: Potency [18] | Potency [1] | Potency [2] | Potency [3] | outcome [5] | outcome [6] | Potency [7] | outcome [8] | outcome [9] | Potency [10] | outcome [11] | outcome [12] | Potency [13] | outcome [14] | Potency [15] | Potency [16]
